The target of one assay is PKIG. Nature of the assay: pooled miR-30 sensor sort-seq; sequence = guide strand. Particulars: shRNA.
Sequence TTCCTCACGCTCACAGCCTCTG showed a sensor-assay potency score (higher = more potent) of -0.203.
The same measure, in the same setting: the same measure for TAACATCTTGTGGTTACAGTGT: -0.118; for TCGAGTGCCAGCTCGCCCATGT: -1.07; for TTGCCAGCTTCCTTGTCTGGGG: -0.658.
On the same count and under the same terms, the same measure for TGTCCGGTCACAGGAGATGAAG: -2.03.
On the same count and under the same terms, the value for TTGATTGTCAGCTCTCTCCATA was -0.293; that for TGGGGCGCTTCCCTCCACCTGT was -1.57.
In turn, TCACAGCCTCTGAGTCTCCCTG yielded a sensor-assay potency score (higher = more potent) of -1.09.
Still for that read-out and setting: the value for ATGTCAGGGACCGCATTCCGAC was -1.85; that for TTACAGTGTCTTGAAAGTGTAC was -0.626; that for TCAGGGACCGCATTCCGACGGC was -0.897.
On the same count and under the same terms, the value for TAGGTGTCACTTATCCTGGTGG was -0.436.

The target in another assay is PKLR. The assay is described as above. Particulars: shRNA.
As to TTGCTGATGATCTTGATGCCGT, the sensor-assay potency score (higher = more potent) was -0.495.
Same read-out and setting: the same measure for TAGATGACAGTTATAGTCTCAG: -0.0862.
The same measure, in the same setting: the value for TTGATCATCTCCTTGAGGCGCT was 1.07.

Values taken from the OligoGym collection.
Also: reference of the scale not given here.
